Hit rate of the full screen: of about 320,000 compounds, about 7,600 (2.4%) were called active. Inconclusive results (about 3%) are left out. The full list was thinned out, with actives kept by preference. Values without a mark were called inactive. Calls come from the whole dose curve; as a rule, active = well fitted activation curve with a large enough effect; inconclusive = small, poorly fitted or top-dose-only effect; inactive = no such curve, though single readings can be large or run the other way.
Experiment: qHTS Assay for NPC1 Promoter Activators; note: nearly all actives have a fitted effect of over 60% in size;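 for activation: reporter is driven by a mutant NPC1 promoter; % of control where 0% means no effect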
Conditions: Huh7 NPC1 promoter luciferase reporter, 24 h; series mostly up to 9.22 µM; activation: at the top concentration
Method in brief: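 Readout is luciferase luminescence, reflecting NPC1 promoter activation in stably transfected Huh7 cells after 24 h compound exposure at 37 °C in reduced-serum medium with 10% FBS.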
In the case of `O=C(c1ccc(Cl)nc1)N1CCN(S(=O)(=O)c2ccc3c(c2)OCCO3)CC1`, the “activation” value was -8.95%.
For `C=CCn1c(C)cc(C(=O)CN2C(=O)c3ccccc3C2=O)c1C`, the Potency was 316 nM (active).
With `CN(C)c1ccnc2sc3c(=O)n(Cc4ccccc4)cnc3c12` the “activation” value was 15.3%.
In the case of `O=C(NCCC1=CCCCC1)C1CCN(Cc2cnn(-c3ccccc3)c2-n2cccc2)CC1`, the “activation” value was 0.318%.
For `O=C(CSc1nc2ccc([N+](=O)[O-])cc2[nH]1)c1ccc(Cl)cc1`, the “activation” value was 4.6%.
For `COc1ccc(CNC(=O)COC(=O)c2ccc(C)c(S(=O)(=O)N3CCOCC3)c2)cc1OC`, the “activation” value was -1.27%.
With `COc1ccc(NC(=O)CSc2nnc(C3CC3)n2C)cc1S(=O)(=O)N1CCCCC1` the “activation” value was 5.26%.
With `Cc1cccc(S(=O)(=O)CC(=O)Nc2nc(-c3ccccc3)cs2)c1` the “activation” value was -0.92%.
In the case of `COc1ccc(NC(=O)COC(=O)c2n[nH]c3ccccc23)c(OC)c1`, the “activation” value was 1.11%.
With `Cc1ccc(-n2cc3ccc([N+](=O)[O-])cc3n2)cc1` the Potency was 794 nM (active).
In the case of `CCOC(=O)c1c(C)[nH]c(C2=NNC(=NC(C)COC)SC2)c1C` (centres undefined), the Potency was 1580 nM (active).
With `NC(=O)COC(=O)c1sc2cc(F)ccc2c1Cl` the “activation” value was -0.631%.
For `CC(C)CCNC(=O)c1ccc2c(Cl)c3c(nc2c1)CCC3`, the Potency was 2000 nM (active).
With `COc1cc(SC)ccc1C(=O)N(Cc1ccccc1)c1ccccc1` the “activation” value was -0.508%.
For `Cc1ccc(SCCSc2ncccn2)cc1`, the Potency was 1260 nM (active).
For `O=C(O)c1cccc(N=NN2CCCCCC2)c1`, the Potency was 100 nM (active).
For `Cc1ccc(C(=O)Nc2ccc(C)c(S(=O)(=O)N(C)C)c2)s1`, the Potency was 2820 nM (active).
For `Cc1cc(C)c(S(=O)(=O)N2CCC(C(=O)OCc3c(C)noc3C)CC2)c(C)c1`, the “activation” value was -2.63%.
For `CC1CCc2sc(C(=O)NCC(c3ccco3)N3CCCCC3)cc2C1` (centres undefined), the “activation” value was -1.49%.
For `COc1ccc(OC)c(CN2CCN(C(=O)CNC(=O)c3cc(C)cc(C)c3)CC2)c1`, the “activation” value was 3.16%.
For `Cc1ccc(-c2nc(-c3ccncc3)no2)c(C)c1`, the Potency was 3160 nM (active).
For `Cc1cccc(NC(=O)c2ccc3nsnc3c2)c1C`, the “activation” value was 12.2%.
With `O=C(CSc1nc2ccccc2c(=O)n1CCCO)NC1CC1` the “activation” value was -1.34%.
With `Cc1ccc(S(=O)(=O)N2CCN(c3ncnc4ccccc34)CC2)cc1` the “activation” value was -25.2%.
For `O=C(CSc1nc2ccccc2[nH]1)c1cccs1`, the Potency was 1260 nM (active).
For `O=c1c(-c2ccccc2)coc2cc(O)ccc12`, the Potency was 3160 nM (active).
With `CCOC(=O)c1cn(CC(=O)Nc2ccc(C(C)C)cc2)nn1` the “activation” value was 1.15%.
For `Cc1cccc(NS(=O)(=O)c2cccc(C(=O)NNC(=O)c3ccccc3O)c2)c1`, the “activation” value was 0.589%.
In the case of `COc1ccc(CSc2nnnn2-c2ccc(O)cc2)cc1F`, the “activation” value was -1.66%.
For `CC(C)(C)OC(=O)N[C@H](C(=O)OC(C)(C)C)c1ccc(Br)cc1`, the “activation” value was -2.22%.
For `O=C(c1cc(-c2ccc(F)cc2)on1)N1CCN(c2ccc(F)cc2)CC1`, the “activation” value was -5.95%.
In the case of `CC(=O)c1ccc2c(c1)OCCOCCOc1ccc(C(C)=O)cc1OCCOCCO2`, the “activation” value was -10.2%.
For `COc1ccc(-c2nnc(SC(C)C(=O)NC3CC3)o2)cc1` (centres undefined), the “activation” value was -0.432%.
With `CN(C(=O)CSc1nnc(C2CC2)n1C)C1CCCc2ccccc21` (centres undefined) the “activation” value was -0.553%.
For `O=C(Nc1ccccc1Cl)O/N=C(/c1ccccc1)c1ccccn1`, the “activation” value was 1.22%.
With `COc1ccc(S(=O)(=O)N2CCN(CC(=O)N3c4ccccc4CC3C)CC2)cc1OC` (centres undefined) the “activation” value was -0.658%.
In the case of `COc1ccc(-n2ncc3c(N4CCCc5ccccc54)ncnc32)cc1`, the Potency was 501 nM (active).
With `O=S(=O)(c1cccs1)N1CCN(CCOc2ccccc2)CC1` the “activation” value was 1.21%.
In the case of `CN(Cc1cccnc1)C(=O)c1cc(COc2ccc3ncccc3c2)on1`, the “activation” value was -17.8%.
For `Brc1ccccc1C1Nc2cccc3cccc(c23)N1`, the “activation” value was -5.12%.
With `Nc1[nH][nH]c(=O)c1N=Nc1ccc2c(c1)OCO2` the Potency was 2820 nM (active).
In the case of `CC(OC(=O)/C=C/c1ccccc1)C(=O)Nc1ccc(C(N)=O)cc1` (centres undefined), the “activation” value was -2.06%.
In the case of `COc1ccc(C(=O)Nc2ccccc2C(=O)N/N=C/c2ccc(O)c(OC)c2)cc1`, the “activation” value was -21.2%.
With `COc1ccc(CS(=O)/C(Cl)=C(/Cl)C(=O)Nc2ccc(OC)nc2)cc1` (centres undefined) the “activation” value was -23.3%.
For `O=C(NCCCc1ccccc1)c1cc(COc2c(F)cccc2F)on1`, the “activation” value was 24.8%.
For `COc1ccccc1S(=O)(=O)NCc1ccc(C(=O)N(C)Cc2ccc(F)cc2)cc1`, the “activation” value was -1.39%.
In the case of `Cc1ccc(-n2ncc3c(Nc4cccc(C(=O)O)c4)ncnc32)cc1`, the Potency was 794 nM (active).
With `NC(=O)c1ccsc1NC(=O)COC(=O)COc1ccc(C=O)cc1` the “activation” value was -1.72%.
For `CC(=O)Nc1cccc(C(=O)OCC(=O)NCc2cc(C)c(O)c(C)c2)c1`, the “activation” value was 11.4%.
With `Cc1c(NS(=O)(=O)c2cc(C(=O)NCCc3ccc(F)cc3)cc(Cl)c2Cl)c(=O)n(-c2ccccc2)n1C` the “activation” value was -5.14%.
With `CN(C)CCN=c1cc(-c2ccccc2)oc2ccc(Cl)cc12` the Potency was 2820 nM (active).
In the case of `CCOc1ccc(S(=O)(=O)N2CCC(C(=O)NCC(=O)Nc3cccc(Cl)c3C)CC2)cc1`, the “activation” value was -2%.
For `CCCCc1ccc(NC(=O)CN2C(=O)NC(Cc3ccccc3)C2=O)cc1` (centres undefined), the “activation” value was -11%.
In the case of `O=C(NCc1ccccc1CN1CCCC1)C1CCN(S(=O)(=O)c2ccc(Cl)cc2)CC1`, the “activation” value was -1.28%.
For `O=C(Nc1ccccc1)c1ccc(NC(=O)c2cccs2)cc1`, the “activation” value was -1.5%.
With `Cc1noc(C)c1C(=O)NCC1COc2ccccc2O1` (centres undefined) the “activation” value was -1.09%.
In the case of `CCN(CC)C(=O)c1sc2nc(-c3ccccc3)ccc2c1N`, the Potency was 1580 nM (active).
In the case of `O=C(CCS(=O)(=O)Cc1ccccc1)Nc1ccc2c(c1)OCCO2`, the “activation” value was 1.61%.
In the case of `Cc1cccc(C)c1-n1c(C)cc(/C=C2\C(=O)NN(c3ccccc3)C2=O)c1C`, the “activation” value was 14.8%.
With `COc1cccc(C2=CC(=O)C[C@H](c3ccc(OC)c(OC)c3)C2)c1` the “activation” value was 0.572%.
In the case of `CN1CCN(S(=O)(=O)c2cccc(C(=O)Nc3sccc3C#N)c2)CC1`, the “activation” value was 6.45%.
In the case of `O=C(Nc1ccc(NC(=O)c2ccccc2F)cc1)c1ccccc1F`, the “activation” value was -6.42%.
With `Cc1ccc(C(=O)CNc2ccc(F)cc2)cc1` the “activation” value was -1.15%.
In the case of `O=C(NC1CCCCCC1)C1CCN(C(=O)c2ccc(Cl)cc2)CC1`, the “activation” value was -1.36%.
For `O=C(/C=C/c1ccc(Cl)cc1)Nc1ccc(S(=O)(=O)Nc2ncccn2)cc1`, the “activation” value was 0.261%.
For `COc1ccccc1C(=O)NCCC(=O)NC1=NCCS1`, the “activation” value was -0.651%.
In the case of `Cn1c(SCC(=O)Nc2ccc(N3CCOCC3)cc2)nnc1C(F)(F)F`, the “activation” value was 21.8%.
In the case of `Cc1ccc(-c2nc3ccccc3[nH]2)cc1N`, the Potency was 1580 nM (active).
In the case of `O=C(Nc1ccccc1Cl)c1ccc2nsnc2c1`, the Potency was 2240 nM (active).
With `Cc1c(/C=N\NC(=O)c2cc3ccccc3o2)c2ccccc2n1C` the “activation” value was -28.8%.
With `O=C(Nc1cccnc1)c1cccc(S(=O)(=O)N2CCCC2)c1` the “activation” value was -5.6%.
For `CCCN(C(=O)c1nc2nccc(C)n2n1)c1c(N)n(Cc2ccccc2)c(=O)[nH]c1=O`, the “activation” value was -1.99%.
With `COc1cc([N+](=O)[O-])ccc1NC(=O)COC(=O)CCOc1ccc(C)cc1` the “activation” value was -18.1%.
For `CC(=O)CCC(=O)c1ccc2ccccc2c1`, the “activation” value was 8.66%.
For `Cc1ccc2[nH]cc(CCCN3C(=O)c4ccccc4C3=O)c2c1`, the “activation” value was -1.48%.
With `Cc1ccc(Nc2nc(N)nc(CSc3nnc(C)s3)n2)cc1` the Potency was 2510 nM (active).
For `CN(C(=O)c1ccccn1)c1nnc(-c2ccccn2)s1`, the Potency was 2510 nM (active).
In the case of `O=C(CSc1nnc(N2CCOCC2)n1-c1cccc(F)c1)N1CCN(c2ccccn2)CC1`, the “activation” value was -4.32%.
With `CC1CC(C)CN(C(=O)COC(=O)c2ccc3ncsc3c2)C1` (centres undefined) the “activation” value was -0.452%.
With `CC(=O)Nc1ccc(-c2csc(NC=C3C(=O)OC(C)(C)OC3=O)n2)cc1` the “activation” value was 14.1%.
For `Cc1cc(C)nc(NC(=O)/C=C/c2ccc(Cl)cc2)n1`, the “activation” value was 2.77%.
In the case of `Cc1cc(C(=O)COc2ccc(Br)cc2F)c(C)n1C1CC1`, the “activation” value was 15.3%.
For `CCOc1ccc(NC(=O)CN(C)C(=O)CSc2ccccc2)cc1OCC`, the “activation” value was -2.46%.
With `CN(CCOc1ccccc1)C(=O)c1cc(COc2c(F)cccc2F)on1` the “activation” value was -0.673%.
With `CSc1ncccc1C(=O)NC1CCCCCC1` the “activation” value was -4.31%.
For `O=C(/C=C/c1ccc(N2CCOCC2)cc1)c1ccccc1`, the Potency was 2000 nM (active).
In the case of `Nc1cc(N)nc(SCC(=O)Nc2cccc(S(=O)(=O)N3CCCCC3)c2)n1`, the “activation” value was 0.484%.
For `Cc1ccc(N/C=C/C(=O)c2ccccc2)cc1C`, the Potency was 2000 nM (active).
In the case of `Cn1c2cc(B(O)O)sc2c2cnn(Cc3ccccc3F)c(=O)c21`, the “activation” value was -9.76%.
In the case of `CN(CC(=O)Nc1ccc(F)cc1)CC(=O)N1CCCCC1`, the “activation” value was -1.98%.
In the case of `COc1ccc(S(=O)(=O)Nc2cc(C)on2)cc1NC(C)=O`, the “activation” value was -2.61%.
For `CCOc1ccc(C(=O)CCC(=O)NC2=NCCS2)cc1`, the “activation” value was -0.182%.
In the case of `c1csc(-c2nc(-c3ccncc3)no2)c1`, the Potency was 3160 nM (active).
For `CCOc1ccc(S(=O)(=O)N(CC(=O)NCC(F)(F)F)Cc2ccco2)cc1`, the “activation” value was -0.109%.
For `C=C(C)C(=O)Nc1cccc(C2=NOC3(C2)C[C@H](C(N)=O)N(C(=O)C(c2ccccc2)c2ccccc2)C3)c1` (some centres undefined), the “activation” value was -5.61%.
For `COC(=O)Cc1[nH]n(-c2nc3ccccc3s2)c(=O)c1C(C)=Nc1ccc(OC)cc1`, the “activation” value was -16%.
With `O=C(Nc1nnc(C2CC2)s1)c1cc(Cl)sc1Cl` the “activation” value was 24.6%.
In the case of `O=C(NCCc1cccc(F)c1)C1CCCN(c2nc3ccccc3s2)C1` (centres undefined), the “activation” value was 3.92%.
In the case of `O=C(Nc1cccc(S(=O)(=O)Nc2ccc(Cl)cc2)c1)c1ccc2c(c1)OCCO2`, the “activation” value was -14.5%.
With `Cc1ccnc(Nc2nc3ccccc3s2)n1` the Potency was 3550 nM (active).
In the case of `O=C(NNc1ncnc2c1cnn2-c1ccccc1)c1ccco1`, the “activation” value was 1.26%.
With `CCS(=O)(=O)Nc1cccc(-c2cc(-c3ccccc3)c3cc(C)ccc3n2)c1` the “activation” value was 0.901%.
With `CC1CCN(C(=O)CCNC(=O)c2ccccc2)CC1` the “activation” value was 21.9%.
With `CC(NC(=O)CSc1nc2c(cc1C#N)CN(C)CC2)c1ccccc1` (centres undefined) the “activation” value was 0.595%.
For `Cc1cc(N2CCOCC2)nc(-c2ccc(Br)cc2)n1`, the “activation” value was 1.79%.
For `COCCN1CCN(C(=O)c2cc(COc3ccc(F)cc3Cl)on2)CC1`, the “activation” value was 0.819%.
For `CC(C)Nc1ccc(-n2nc3ccccc3[n+]2[O-])cc1`, the Potency was 355 nM (active).
For `CCc1ccc(C(=O)N2CCN(S(=O)(=O)c3sc(C(=O)O)c(C)c3C(=O)O)CC2)cc1`, the “activation” value was -3.15%.
In the case of `COCCn1c(=NC(=O)c2ccccc2[N+](=O)[O-])sc2cc(S(C)(=O)=O)ccc21`, the “activation” value was 22.9%.
With `CC1Cc2ccccc2N1S(=O)(=O)c1cccc(C(=O)NCC(c2ccco2)N2CCCC2)c1` (centres undefined) the “activation” value was -3.83%.
In the case of `COc1ccc(NC(=O)CS(=O)(=O)c2ccccc2)cc1`, the “activation” value was 22.2%.
In the case of `C/C(=N\NC(=S)Nc1ccc(C)cc1)c1cc2ccccc2o1`, the “activation” value was -1.99%.
With `c1ccc(Nc2nc(-c3ccncc3)cs2)nc1` the Potency was 2240 nM (active).
In the case of `C=C1CCC(N(O)c2cc(C)on2)C(=C)CCC2C1CC2(C)C` (centres undefined), the “activation” value was -0.705%.
Potency is the fitted concentration of half-maximal effect.
